Experimental data published in PubChem BioAssay (NCATS).
Inconclusive results are not listed. Activity calls are given as the source filed them. The call rests on the fitted dose curve; in most records, active means well fitted inhibition curve with a large enough effect; inconclusive means small, poorly fitted or top-dose-only effect; inactive means flat fitted curve, though single readings scatter.

Test: qHTS for Inhibitors of Plasmodium falciparum (HB3) proliferation (AID 504318); further: nearly all actives have a fitted effect of over 60% in size;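 on activity change, negative = inhibition: 0% = DMSO vehicle and -100% = artemisinin control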
Settings: P. falciparum HB3 in erythrocytes, SYBR Green DNA, 72 h; series mostly up to 7.21 µM; activity change, negative = inhibition: at the top concentration
From the text: Plasmodium falciparum is a virulent malarial parasite that kills 1-2 million people worldwide each year. Malaria not only inflicts tremendous suffering and morbidity on the human population, but has dramatically influenced the course of civilization with profound sociological and economic implications (Shah, S. 2010). Transmitted by mosquitoes, the sporozoite form of the parasite enters the blood stream to infect hepatocytes, where they become merozoites that infect red blood cells (erythrocytes). Within erythrocytes, merozoites begin a […] cycle of growth and division, after which the parasite is released to infect new red blood cells. Gametocytes, which form within erythrocytes as well, circulate in the bloodstream and are ingested by the mosquito, thereby completing the life cycle (see CDC website). To profile malarial lines for differential chemical responses and to identify inhibitors of malarial growth, an assay that measures P. falciparum growth and replication within erythrocytes was employed. This assay uses a DNA binding fluorescent dye (SYBR Green) to detect parasite DNA following cell lysis. Because mature erythrocytes lack DNA, only Plasmodium-derived DNA is detected. The P. falciparum line cp250, derived from a malarial isolate from Cambodia, (Mu, J., et al. 2010) was added to the panel of lines, Dd2, HB3, 7G8 and GB4 in this study. Laboratory of Assay Development and Screening Technology [ADST] and NIH Chemical Genomics Center [NCGC] Boston University, Chemistry Department, Center for Chemical Methodology and Library Development [CMLD-BU] NIH National Institute of Allergy and Infectious Diseases [NIAID]
ADST Assay Protocol Summary: The 1536-well SYBR Green viability assay was based on the method of Bennett et al (2004) and described previously in 1536-well format (Yuan J., et al. 2009). For screening 3 ul culture medium was dispensed into 1536 well black clear bottom plates (Aurora Biotechnologies) using a Multidrop Combi (Thermo Fisher Scientific Inc.), 23 nL compounds in DMSO were added by a pin transfer (Cleveland, P.H. and Koutz, P.J, 2005) using a pin tool-based delivery system (Kalypsys), and 5 ul of erythrocytes infected with P. falciparum one of five lines (cp250, Dd2, HB3, 7G8 or GB4, 0.3% parasitemia, 2.5% hematocrit final concentration) were added. The plates were incubated at 37C in a humidified incubator in 5% CO2 for 72 h, and 2 ul lysis buffer (20 mM Tris HCl, 10 mM EDTA, 0.16% saponin, 1.6% triton X, 10X SYBR Green I (supplied as 10,000X final concentration by Invitrogen) was added to each well. The plates were mixed for 25 sec with gentle shaking and incubated overnight at room temperature in the dark. The following morning, fluorescence intensity at 485(14) nm excitation and 535(25) nm emission wavelengths was measured on an EnVision (Perkin Elmer) plate reader. Plate reads were normalized relative to the control inhibitor (0.29 uM artemisinin) and vehicle (DMSO) wells present on each plate and then corrected by an algorithm using vehicle-only control plates at the beginning and end of the compound plate stack. References Shah, S. (2010). The Fever: how malaria has ruled humankind for 500,000 years. New York, Sarah Crichton Books. CDC web site, http://www.cdc.gov/malaria/about/biology/index.html Mu, J., Myers, R.A., Jiang, H., Liu, S., Ricklefs, S., Waisberg, M., Chotivanich, K., Wilairatana, P., Krudsood, S., White, N.J., et Plasmodium falciparum genome-wide scans for positive selection, recombination hot spots and resistance to antimalarial drugs Nature Genetics 2010, 42, pp 268-271 Bennett TN, Paguio, M., Gligorijevic, B., Seudieu, C., Kosar, A. D., Davidson, E., and Roepe, P. D. Novel, rapid, and inexpensive cell-based quantification of antimalarial drug efficacy Antimicrobial Agents Chemother. 2004, 48(5): pp 1807-10 Yuan J, Johnson RL, Huang RL, Wichterman J, Jiang HY, Hayton K, Fidock DA, Wellems TE, Inglese J, Austin CP, Su XZ. […]
Potency means the concentration at half of the fitted maximal effect.

Potency, active:
COC(=O)C1=C(C(=O)OC)[C@@H]2Nc3ccccc3[C@@]23C[C@@H](C(=O)OC)N(C(=O)c2cc(C)oc2C)C3=N1 1.69 µM
COC(=O)C1=C(C(=O)OC)[C@@H]2N(Cc3ccccc3)c3ccccc3[C@@]23C[C@@H](C(=O)OC)N(S(=O)(=O)c2ccc(C)cc2)C3=N1 1.51 µM
COC(=O)C1=C(C(=O)OC)[C@@H]2N(Cc3ccccc3)c3ccccc3[C@@]23C[C@@H](C(=O)OC)N(S(=O)(=O)c2ccc(Br)cc2)C3=N1 1.69 µM

Activity change, negative = inhibition, inactive:
COC(=O)C1=C(C(=O)OC)[C@@H]2N(C)c3ccc(OC)cc3[C@@]23C[C@@H](C(=O)OC)N(S(=O)(=O)c2c(C)noc2C)C3=N1 -5.79%
CC#CCN1c2ccccc2[C@]23C[C@@H](C(=O)OC)N(C(=O)CC(C)C)C2=NC(C(=O)OC)=C(C(=O)OC)[C@H]13 2.21%
CCN1C(=O)N(C)[C@@H](c2ccccc2)C(C(C)=O)=C1C -9.55%
C=CCN1C=C2C(=O)C(C)(OC(=O)c3cccs3)C(=O)C=C2C=C1CCCC(=O)OC (stereo not given) -2.71%
CCOC(=O)CN1C(=O)N[C@@H](c2ccccc2)[C@@H](C(=O)OC)[C@H]1C 0.962%
CCN1C(=O)N(S(=O)(=O)c2ccc(C)cc2)[C@@H](c2ccccc2)C(C(=O)OC)=C1C -9.9%
Cc1ccc(S(=O)(=O)N2CCc3nc(-c4ccccc4)c4c(c3C2)CO[C@@H](C)C4)cc1 -7.57%
C=CCN1C=C2C(=O)C(C)(OC(=O)CCC(=O)OC)C(=O)C(Br)=C2C=C1c1ccc(OC)cc1 (stereo not given) -1.9%
COC(=O)CCCC1=CC2=CC(=O)C(C)(OC(=O)c3cccs3)C(=O)C2=CN1CC1CC1 (stereo not given) 6.6%
CC1(C)O[C@@H]2[C@@H](O1)C(c1ccccc1)(c1ccccc1)OP(=O)(O)OC2(c1ccccc1)c1ccccc1 4.61%
COC(=O)N[C@@H](c1cccc(C)c1)C(C(C)=O)C(=O)OC (stereo not given in full) 0.49%
COC(=O)CCC(=O)OC1(C)C(=O)C2=CN(CCc3c[nH]c4ccccc34)C(c3ccc(OC)cc3)=CC2=C(Br)C1=O (stereo not given) -6.84%
COC(=O)[C@H]1[C@@H](C)N(CCc2cc(OC)c(OC)c(OC)c2)C(=O)N[C@H]1c1ccccc1 -11%
COC(=O)N1CCc2cc(OC)c(OC)cc2C1Cc1ccc(OC)cc1 (stereo not given) 2.6%
CCN1C(=O)N[C@@H](c2cccs2)C(C(=O)OC)=C1C 4.48%
COC(=O)CCC(=O)OC1(C)C(=O)C2=CN(C(CO)CO)C(c3ccc(OC)cc3)=CC2=C(Br)C1=O (stereo not given) -10.6%
C[C@@H]1C[C@](C)(C(=O)c2ccc3ccccc3c2)C=C1c1ccc2ccccc2c1 -3.81%
CCOC(=O)N1C2=NC(C(=O)OC)=C(C(=O)OC)[C@@H]3N(C)c4ccc(OC)cc4[C@]23C[C@H]1C(=O)OC -4.52%
CCCCC1=CC2=C(c3ccco3)C(=O)C(C)(OC(=O)c3ccc(OC)cc3)C(=O)C2=CN1CCOC (stereo not given) -3.92%
COC(=O)C1=C(C)N(Cc2ccco2)C(=O)N[C@@H]1c1ccco1 0.0624%
COCCN1C=C2C(=O)C(C)(OC(=O)CCc3ccccc3)C(=O)C=C2C=C1c1ccc(C#N)cc1 (stereo not given) -10.6%
CCOC(=O)NN=C1C[C@@H](O)[C@@H](O)[C@@H]2[C@H]3C(=O)N(CC)C(=O)[C@@H]3CC[C@@H]12 5.09%
CCN1C(=O)N[C@@H](c2cccs2)C(C(C)=O)=C1C 0.965%
COC(=O)C1=C(C(=O)OC)[C@@H]2Nc3ccccc3[C@@]23C[C@@H](C(=O)OC)N(S(=O)(=O)c2c(C)noc2C)C3=N1 -8.41%
CC#CCN1c2ccccc2[C@]23C[C@@H](C(=O)OC)N(C(=O)OCC)C2=NC(C(=O)OC)=C(C(=O)OC)[C@H]13 -5.85%
CCOC(=O)CN1C(=O)N[C@@H](CCc2ccccc2)[C@H](C(C)=O)[C@H]1C 2.36%
COC(=O)C1=C(C(=O)OC)[C@@H]2N(C)c3ccccc3[C@@]23C[C@@H](CO)N(C(=O)c2cc(C)oc2C)C3=N1 -8.51%
C=CCN1C=C2C(=O)C(C)(OC(=O)CC)C(=O)C=C2C=C1CCCC (stereo not given) -2.07%
CCCCC1=CC2=CC(=O)C(C)(OC(=O)CC)C(=O)C2=CN1c1ccccc1 (stereo not given) -0.607%
C=C(C(C)=O)C(O)c1ccc2ccccc2c1 (stereo not given) 6.51%
COC(=O)[C@H]1[C@@H](C)N(Cc2ccccc2)C(=O)N[C@H]1c1ccccc1 -2.76%
COC(=O)CCCC1=CC2=CC(=O)C(C)(OC(=O)CCc3ccccc3)C(=O)C2=CO1 (stereo not given) -8.71%
CCN(CC)CCCN1C=C2C(=O)C(C)(OC(=O)CCC(=O)OC)C(=O)C(Br)=C2C=C1c1ccc(OC)cc1 (stereo not given) 3.24%
CCCCc1nc2c(c3c1C[C@H](C)OC3)CN(C(=O)Nc1cccc(C#N)c1)CC2 -9.34%
C=CCN1c2ccccc2[C@]23C[C@@H](C(=O)OC)N(S(=O)(=O)c4cccs4)C2=NC(C(=O)OC)=C(C(=O)OC)[C@H]13 -6.07%
COC(=O)CCCC1=CC2=C(c3ccccc3)C(=O)C(C)(OC(=O)C3CCCC3)C(=O)C2=CN1Cc1ccccc1 (stereo not given) -8.81%
CCCCC1=CC2=CC(=O)C(C)(OC(=O)CC)C(=O)C2=CN1c1ccc(OC)cc1 (stereo not given) -0.823%
